The values that follow come from PubChem BioAssay AID2796 (The Scripps Research Institute Molecular Screening Center, 2010).

The whole screen tested about 320,000 compounds, of which about 8,000 (2.5%) were called active. The sample holds actives, similar compounds and a random draw of the others, so the mix is not that of the screen. No stated cut-off is given here; in the data, active means activation above about 47%; inactive means the rest.

Sequence of Aryl hydrocarbon receptor (Homo sapiens) (P35869 whole entry, looked up): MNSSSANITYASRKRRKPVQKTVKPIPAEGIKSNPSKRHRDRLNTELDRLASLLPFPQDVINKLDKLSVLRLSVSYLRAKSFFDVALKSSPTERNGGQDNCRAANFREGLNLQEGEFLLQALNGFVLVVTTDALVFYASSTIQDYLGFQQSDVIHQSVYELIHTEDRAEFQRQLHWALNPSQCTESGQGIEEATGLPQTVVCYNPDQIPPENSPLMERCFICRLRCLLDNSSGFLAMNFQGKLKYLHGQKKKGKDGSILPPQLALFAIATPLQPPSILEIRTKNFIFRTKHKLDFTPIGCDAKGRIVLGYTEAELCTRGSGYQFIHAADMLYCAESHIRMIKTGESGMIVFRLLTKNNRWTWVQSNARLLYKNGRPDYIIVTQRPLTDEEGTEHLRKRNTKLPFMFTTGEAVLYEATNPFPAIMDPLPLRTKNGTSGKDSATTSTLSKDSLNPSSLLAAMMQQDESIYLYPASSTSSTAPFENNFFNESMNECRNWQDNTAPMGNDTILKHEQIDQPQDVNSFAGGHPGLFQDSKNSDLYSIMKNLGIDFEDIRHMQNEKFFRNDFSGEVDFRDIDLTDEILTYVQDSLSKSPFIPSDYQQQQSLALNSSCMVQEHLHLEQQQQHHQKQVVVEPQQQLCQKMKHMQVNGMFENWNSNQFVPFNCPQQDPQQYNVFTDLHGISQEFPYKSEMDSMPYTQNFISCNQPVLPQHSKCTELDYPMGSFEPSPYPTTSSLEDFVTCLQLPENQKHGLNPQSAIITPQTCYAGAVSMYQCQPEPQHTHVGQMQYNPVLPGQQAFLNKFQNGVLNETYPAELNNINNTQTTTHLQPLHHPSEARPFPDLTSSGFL

This experiment concerns the target Aryl hydrocarbon receptor (Homo sapiens) (UniProt P35869). The experiment in a line: AHR activators, primary screen, cell-based, luminescence, luciferase reporter, human (AID 2796).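 Further: 0% = vehicle wells and 100% = reference agonist.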 Conditions: AHR-responsive luciferase reporter cells, at 5 µM, stronger effect = higher value.
As for `CCOC(=O)c1c(C)n(C)c2ccc(OC)c(NC(=O)CN3CCC4(CC3)OCCO4)c12`, the activation is 0.77% (inactive).

For the compound `CCn1c(CSc2nncn2-c2ccc(OC)cc2)nc2cc(S(=O)(=O)N(C)C)ccc21`, the activation is -0.25% (inactive).

On to `c1ccc(Nc2nc(-c3ccncc3)cs2)nc1`, for which the activation was 79% (active).

For the compound `CC(C)(C)OC(=O)CNC(=O)c1[nH]cnc1C(=O)N[C@@H](CCCCN)C(=O)OC(C)(C)C`, the activation was 0.13% (inactive).

For `O=C(Nc1nnc(-c2ccccc2)o1)c1cccc(S(=O)(=O)N2CCOCC2)c1`, the activation was 2.09% (inactive).

As for `CCN(CCn1cccn1)Cc1cn[nH]c1-c1ccc(OC)cc1F`, the activation was 1.96% (inactive).

For `C=CC[C@@H](Cc1ccc(F)cc1)C(=O)OC[C@H]1CCCN1C(=O)[C@H](CC=C)CC(=O)N(CCO)Cc1ccccc1`, the activation is -1.59% (inactive).

On to `Cc1ccsc1C(=O)NC1CCCCC1C` (stereo not given), for which the activation is -0.06% (inactive).

Consider `CSCCC1NC2(C(=O)Nc3ccc(Cl)cc32)[C@@H]2C(=O)N(C3CCCC3)C(=O)[C@H]12` (stereo not given in full), for which the activation was 8.17% (inactive).

`COc1cccc(NC(=O)[C@H](Cc2c[nH]c3ccccc23)NC(=O)[C@@H]2Cc3ccccc3CN2)c1`: the activation was 8.95% (inactive).

For the compound `CC1CN(C(=O)c2ccc3c(c2)OCO3)OC(c2ccccc2)O1` (stereo not given), the activation is 3.64% (inactive).

Take `CCCCCc1ccc(-c2ccc(C(=O)O)cc2)nc1`: the activation was -9.97% (inactive).

With `COc1ccc(CN2CN(C3CCCC3)CSC2=S)cc1`, the activation is -1.37% (inactive).

Take `COc1cc(/C=C/C(=O)Nc2ccc(OC)c(S(=O)(=O)N3CCOCC3)c2)ccc1OCC#N`: the activation was -0.9% (inactive).

As to `COc1ccc(N2C(=O)c3ccccc3NC2c2ccc(OC)c(CN3CCOCC3)c2)cc1` (stereo not given), the activation is 4.09% (inactive).

`CC1C(=O)Nc2ccccc2N1C(=O)c1ccc(F)cc1F` (stereo not given): the activation is 3.47% (inactive).

Take `Cc1ccc(CNCc2ccc3c(c2)OCO3)c(C)c1`: the activation is 2.41% (inactive).

Take `Cc1c(C(=O)OCC(=O)N2CCCC2=O)oc2ccccc12`: the activation is 1.38% (inactive).

For `CCN(CC)S(=O)(=O)N1CCC(C(=O)NC(C)CCc2ccccc2)CC1` (stereo not given), the activation is -1.06% (inactive).

Take `O=C(Nc1cc2c3c(c1)CC(=O)N3CCC2)c1ccccc1F`: the activation is 3.64% (inactive).

Regarding `CCN1C(=O)C(C(=O)NC(C)c2ccccc2)C2CC1(C)Oc1ccccc12` (stereo not given), the activation is 2.9% (inactive).

As for `CC(=O)Oc1ccccc1C(=O)Nc1ncc([N+](=O)[O-])s1`, the activation was 6.57% (inactive).

With `COc1ccc(CCNC(=O)c2ccc(CS(=O)(=O)c3ccc(Br)cc3)o2)cc1OC`, the activation was 2.36% (inactive).

For `Cc1noc(C)c1S(=O)(=O)N(C)C[C@H]1Oc2c(NC(=O)Nc3ccc4c(c3)OCO4)cccc2C(=O)N([C@H](C)CO)C[C@@H]1C`, the activation is 0.19% (inactive).

With `CCCNC(=S)NC1CC2CCCC(C1)N2CC(C)C` (stereo not given), the activation was 2.13% (inactive).

On to `CCSc1nsc(NC(=O)Nc2cccc(C(C)=O)c2)n1`, for which the activation is 76.5% (active).

Turning to `CSc1ncccc1C(=O)Nc1ccc(C)cn1`, the activation is -0.65% (inactive).

With `C/C(=N/NC(=O)c1ccncc1)c1ccc2c(c1)OCO2`, the activation is 24.8% (inactive).

For `CCn1c2ccccc2c2cc(NC(=O)COC(=O)c3cc(S(=O)(=O)N4CCCCC4)ccc3Cl)ccc21`, the activation is 34.2% (inactive).

Take `COC(=O)c1[nH]c2ccc(Br)cc2c1NC(=O)Oc1ccccc1`: the activation was 48.5% (active).

As to `COc1ccc(C2NC(=O)c3ccccc3N2)cc1` (stereo not given), the activation is 102% (active).

For the compound `CC(C)(C)c1ccc(C(=O)NCc2ccco2)cc1`, the activation is 9.26% (inactive).

In the case of `CCCCN(CC(=O)NC(C)(C)C)C(=O)C(=O)Nc1ccc2c(c1)OCCO2`, the activation was 7.49% (inactive).

`CNC(=O)c1ccc2nc(NC(C)=O)sc2c1`: the activation was 84.2% (active).

In the case of `CC(OC(=O)c1cc2ccccc2[nH]1)C(=O)N(C)c1ccccc1` (stereo not given), the activation was 28.8% (inactive).

In the case of `CCc1ccccc1NC(=O)c1ccc2snnc2c1`, the activation was 0.7% (inactive).

Consider `O=C(N/N=C/c1ccco1)c1ccc(C(=O)N/N=C/c2ccco2)o1`, for which the activation is 86% (active).

On to `COc1ccccc1-c1nnc(NC(=O)c2cccc(N3C(=O)CCC3=O)c2)o1`, for which the activation is 33.9% (inactive).

With `COc1ccc(S(=O)(=O)NC(C)c2ccccc2)cc1C(=O)N1CCCCC1` (stereo not given), the activation was 2.64% (inactive).

In the case of `O=C(NC(=S)N1CCc2ccccc21)c1ccco1`, the activation was 8.66% (inactive).

With `Cc1ccc(-n2nc(C)c(/C=N/NC(=O)c3cccs3)c2Cl)cc1`, the activation is 11.5% (inactive).

For the compound `COc1ccc2oc(-c3cccc(NC(=O)CSc4ccc(Cl)cc4)c3)nc2c1`, the activation is 28.6% (inactive).

As to `NNC(=O)c1oc2nc(-c3ccccc3)cc(-c3ccco3)c2c1N`, the activation is 76.1% (active).

As for `COCCCNC(=S)N1CCCC(c2nc3cc(C)c(C)cc3[nH]2)C1` (stereo not given), the activation is 12.7% (inactive).

With `COc1cccc(CNS(=O)(=O)c2cc3c(cc2C)n(C)c(=O)c(=O)n3C)c1`, the activation is -0.05% (inactive).

As for `COc1ccc2sc(-c3ccc(S(C)(=O)=O)cc3)c(C#Cc3cncn3C)c2c1`, the activation is 39.3% (inactive).

For the compound `COc1cccc(C(O)Cc2nc3ccccc3n2C)c1OC` (stereo not given), the activation is 6.17% (inactive).

`CN(C)c1nc(Nc2ccc(Cl)c(Cl)c2)nc(N(C)C)n1`: the activation is 130% (active).

Consider `COc1ccc(-c2cc(C(=O)Nc3ccccc3O)c3ccccc3n2)cc1`, for which the activation was -7.68% (inactive).

With `Cc1ccc(C(=O)NNC(=O)c2cccs2)cc1`, the activation was -3.24% (inactive).

`COc1ccc(Cl)cc1C(=O)Nc1ccc(N(C)C(C)=O)cc1`: the activation is 81.3% (active).

As to `Cc1cc2c(cc1S(=O)(=O)NCc1ccc(Cl)cc1)OCC(=O)N2`, the activation is 1% (inactive).

`Cc1cccc(N=C2SC(C)CN2C(=O)CN2C(=O)NC3(CCCC3)C2=O)c1` (stereo not given): the activation is 2.39% (inactive).

Consider `CN1C(=O)/C(=N/OC(=O)c2ccccc2Br)c2ccccc21`, for which the activation is -2.06% (inactive).

Take `O=C1CCCCC1Sc1ccc(Cl)cc1[N+](=O)[O-]` (stereo not given): the activation is 14.3% (inactive).

With `COc1ccc(/C=N/Nc2cc(N3CCOCC3)nc(C)n2)c(OC)c1`, the activation was 69.5% (active).

Turning to `COc1c(O)cc2oc(-c3ccc(O)c(O)c3)cc(=O)c2c1O`, the activation was -2.83% (inactive).

Regarding `CCOC(=O)Cc1ncccc1C(=O)Nc1ccc(OC(F)(F)F)cc1`, the activation was 78.1% (active).

For `O=C(Cc1ccc([N+](=O)[O-])cc1)N/N=C/c1ccco1`, the activation is 1.25% (inactive).

On to `CCC(CC)c1nnc(NC(=O)/C=C/c2ccco2)s1`, for which the activation was 46.2% (inactive).

For the compound `Cc1ccc(-c2nc(-c3ccncc3)no2)c(C)c1`, the activation is 3.29% (inactive).

Turning to `C/C(=N\NC(=S)NCc1ccccc1)C1CCCCC1`, the activation was 3.74% (inactive).

Take `COc1ccc(NC(=O)C2COc3ccccc3O2)cc1` (stereo not given): the activation was 1.18% (inactive).

Regarding `O=C1NC(=O)C(c2ccc(Cl)cc2)N1` (stereo not given), the activation was -2.18% (inactive).

Turning to `COCCN1C2=C(COC(C)(C)C2)C(=S)NC1c1ccccc1` (stereo not given), the activation was 0.78% (inactive).

In the case of `CCc1ccc(Oc2nc([N+](=O)[O-])nn2C)cc1`, the activation is -3.57% (inactive).

With `Cn1c(SCC(=O)c2ccccc2)ncc(C(=O)Nc2ccc(F)cc2)c1=O`, the activation was 98.3% (active).

In the case of `CC(OC(=O)CN1C(=O)c2ccccc2C1=O)C(=O)c1ccccc1` (stereo not given), the activation was 0.4% (inactive).

For `O=C(CCn1c(=S)[nH]c2cc3c(cc2c1=O)OCO3)NCc1ccc(Cl)cc1`, the activation is -0.55% (inactive).

Take `O=[N+]([O-])c1ccc2[nH]c3c(c2c1)CCCC3O` (stereo not given): the activation was -1.41% (inactive).

As for `Clc1ccc(-c2csc(-c3ccncc3)n2)cc1`, the activation is 63.4% (active).

For `CCCn1c(CCNc2nc(-c3ccc(OC)cc3)cs2)nc2ccccc21`, the activation is 15% (inactive).

On to `CC1CCN(C(=O)C2CCN(S(=O)(=O)N3CCC4(CC3)OCCO4)CC2)CC1`, for which the activation is 0.37% (inactive).

As to `Cc1ccc(NC(=O)Nc2cccnc2)cc1`, the activation is 83.7% (active).

On to `Cc1ccc(C)c(NC(=O)COC(=O)Cn2c(C)csc2=O)c1`, for which the activation is 2.35% (inactive).

Take `O=C(COc1ccccc1F)NNC(=O)c1cc(Br)ccc1Cl`: the activation is 4.62% (inactive).

On to `CCN(CC)C(=O)CC1(c2ccccc2OC)CCOC(C(C)C)C1` (stereo not given), for which the activation is -3.4% (inactive).

With `COc1ccccc1NC(=O)[C@H](COCc1ccccc1)NC(=O)OC(C)(C)C`, the activation was 13.7% (inactive).

As to `CCC(=O)/C(=C(/O)c1ccccc1)c1nc2ccccc2[nH]1`, the activation was 64.6% (active).

For `CCOC(=O)C1(CCOc2ccccc2)CCN(Cc2cc(OC)cc(OC)c2)CC1`, the activation was 7.35% (inactive).

Take `CCOc1cc(-c2cc(-c3ccc(OC)cc3)nc(N)c2C#N)ccc1O`: the activation is 0.62% (inactive).

Regarding `O=C(c1ccc(-c2ccccc2)cc1)C1CCCN(C(=O)c2cncs2)C1` (stereo not given), the activation was 37.6% (inactive).

Consider `O=C(CCCN1CCc2[nH]c3ccc(F)cc3c2C1)c1ccc(F)cc1`, for which the activation is 2.64% (inactive).

As to `COc1cc(C(=O)Nc2nccs2)cc(OC)c1OC`, the activation is 51.3% (active).

`COc1ccc(-c2sc3ccc(OC)cc3c2C#Cc2ccccn2)cc1`: the activation was 70.4% (active).

Take `O=C(Nc1cccc(F)c1)c1cc(-c2ccco2)nc2ccccc12`: the activation was 33.2% (inactive).

Regarding `Cc1cc(NC(=O)COC(=O)COc2ccc(Cl)cc2C)c([N+](=O)[O-])cc1C`, the activation was 4.86% (inactive).

For the compound `CC(=O)N1CSCC1C(=O)O` (stereo not given), the activation is 0.15% (inactive).

`O=S(=O)(Nc1ccc(-n2cnnn2)cc1)c1ccc(Cl)cc1`: the activation is 1.5% (inactive).

Turning to `CC1=NN(/C(=N\c2nnc(C)s2)Nc2ccccc2)[C@H](c2ccc(C)cc2)S1`, the activation is 3.18% (inactive).

`FC(F)(F)c1cccc(NC(=S)Nc2cccc(Cl)c2)c1`: the activation was 6.14% (inactive).

For `NC(=O)CSc1c[nH]c2ccccc12`, the activation was 20.9% (inactive).

In the case of `O=C(Cc1c(F)cccc1Cl)Nc1ncc([N+](=O)[O-])s1`, the activation was 48.5% (active).

Turning to `CCOC(=O)C1CCN(CC(=O)Nc2ccc(OC)c(S(=O)(=O)N3CCCCC3)c2)CC1`, the activation was -1.58% (inactive).

`CCOC(=O)C(=Cc1ccccc1OC)C(=O)OCC`: the activation is -3.1% (inactive).
